# From PubChem BioAssay (NCATS)
# Inconclusive results are not listed. Calls of active or inactive are those of the source. Unless noted, calls come from the whole dose curve; as a rule, active = well fitted cell-killing curve with a large enough effect; inconclusive = small, poorly fitted or top-dose-only effect, or effect the other way; inactive = no such curve, though single readings can be large or run the other way.
# How the values were obtained:
# [1] = Quantitative High-Throughput drug screen in 47 multiple myeloma cell lines against the NCATS MIPE library collection: RPMI8226_ATCC cell viability assay (AID 1919871); note: nearly all actives have a fitted effect of over 30% in size; note: potency is the fitted concentration of half-maximal effect
# In short: (§1)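 Cells were exposed to library compounds for 48 hours, after which ATP was measured by CellTiter-Glo. Signal was taken as median relative luminescence units.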
# [2] = qHTS drug screen for cell cycle checkpoint inhibitors in PARPi-resistant BRCA-mutant ovarian cancer cell lines. (AID 1963452; calls by dose curve); details: PEO1/OlaR viability, CellTiter-Glo luminescence, 96 h, stronger effect = lower value
# In short: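 PEO1, PEO4 and PEO1/OlaR ovarian cancer cells, 600 per well, exposed 96 h at 37C to a dilution series. Viability read by CellTiter-Glo luminescence, normalized to DMSO and empty wells; activity summarized as Z-AUC.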
# [3] = Quantitative High-Throughput drug screen in 47 multiple myeloma cell lines against the NCATS MIPE library collection: L363_DSMZ cell viability assay (AID 1918984); note: potency is the fitted concentration of half-maximal effect; nearly all actives have a fitted effect of over 40% in size
# In short: as §1
# [4] = Quantitative High-Throughput drug screen in 47 multiple myeloma cell lines against the NCATS MIPE library collection: KMS34_JCRB cell viability assay (AID 1918985); note: nearly all actives have a fitted effect of over 40% in size
# In short: as §1
# [5] = Quantitative High-Throughput drug screen in 47 multiple myeloma cell lines against the NCATS MIPE library collection: OCIMY5_PLB cell viability assay (AID 1918988); note: potency is the fitted concentration of half-maximal effect; nearly all actives have a fitted effect of over 65% in size
# In short: as §1
# [6] = Quantitative High-Throughput drug screen in 47 multiple myeloma cell lines against the NCATS MIPE library collection: OPM1_PLB cell viability assay (AID 1918989); note: potency is the fitted concentration of half-maximal effect; nearly all actives have a fitted effect of over 40% in size
# In short: as §1
# [7] = Quantitative High-Throughput drug screen in 47 multiple myeloma cell lines against the NCATS MIPE library collection: XG6_PLB cell viability assay (AID 1919865); note: nearly all actives have a fitted effect of over 40% in size; note: potency is the fitted concentration of half-maximal effect
# In short: as §1
# [8] = Quantitative High-Throughput drug screen in 47 multiple myeloma cell lines against the NCATS MIPE library collection: XG1_PLB cell viability assay (AID 1919866); note: nearly all actives have a fitted effect of over 35% in size
# In short: as §1
# [9] = Quantitative High-Throughput drug screen in 47 multiple myeloma cell lines against the NCATS MIPE library collection: VP6_DJ cell viability assay (AID 1919867); note: nearly all actives have a fitted effect of over 40% in size; note: potency is the fitted concentration of half-maximal effect
# In short: as §1
# [10] = Quantitative High-Throughput drug screen in 47 multiple myeloma cell lines against the NCATS MIPE library collection: PE2_PLB cell viability assay (AID 1919869); note: nearly all actives have a fitted effect of over 35% in size; note: potency is the fitted concentration of half-maximal effect
# In short: as §1
# [11] = Quantitative High-Throughput drug screen in 47 multiple myeloma cell lines against the NCATS MIPE library collection: OPM2_DSMZ cell viability assay (AID 1919872); note: nearly all actives have a fitted effect of over 30% in size
# In short: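 We plated 500 myeloma cells per well, pinned in MIPE 4.0 compounds, and incubated for 48 hours at 37C. ATP was then quantified with CellTiter-Glo, with DMSO and media-only wells defining 100% and 0%.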
# [12] = Quantitative High-Throughput drug screen in 47 multiple myeloma cell lines against the NCATS MIPE library collection: OCIMY7_PLB cell viability assay (AID 1918987); note: series mostly up to about 46 µM; nearly all actives have a fitted effect of over 65% in size
# In short: as §1
# [13] = Quantitative High-Throughput drug screen in 47 multiple myeloma cell lines against the NCATS MIPE library collection: SKMM1_PLB cell viability assay (AID 1919863); details: SKMM1 myeloma viability, CellTiter-Glo ATP, 48 h; viability: stronger effect = lower value; note: series mostly up to about 46 µM; nearly all actives have a fitted effect of over 35% in size
# In short: as §1
# [14] = Quantitative High-Throughput drug screen in 47 multiple myeloma cell lines against the NCATS MIPE library collection: PCM6_Riken cell viability assay (AID 1919870); note: nearly all actives have a fitted effect of over 30% in size
# In short: as §1
# [15] = Quantitative High-Throughput drug screen in 47 multiple myeloma cell lines against the NCATS MIPE library collection: KMS11_JCRBsus cell viability assay (AID 1919873); note: nearly all actives have a fitted effect of over 50% in size
# In short: as §1
# [16] = Quantitative High-Throughput drug screen in 47 multiple myeloma cell lines against the NCATS MIPE library collection: KMS28BM_JCRB cell viability assay (AID 1919874); note: nearly all actives have a fitted effect of over 35% in size
# In short: as §1
# [17] = Quantitative High-Throughput drug screen in 47 multiple myeloma cell lines against the NCATS MIPE library collection: U266_ATCC cell viability assay (AID 1919864)
# In short: as §1
# [18] = measured here: PEO1 parental Z-AUC
smiles,measurement,setting,value
C=CC(=O)N1CCC[C@@H](n2nc(-c3ccc(Oc4ccccc4)cc3)c3c(N)ncnc32)C1,Potency,[1],20.9 µM (active)
same,Z-AUC,[2],0.296 (inactive)
same,Z-AUC,[2]; [18],0.501
same,Z-AUC,[2]; measured here: PEO4 Z-AUC,0.517
CC1(C)O[C@@H]2C[C@@H]3[C@H]4C[C@@H](F)C5=CC(=O)C=C[C@]5(C)[C@@]4(F)[C@@H](O)C[C@]3(C)[C@]2(C(=O)CO)O1,Potency,[3],0.0372 µM (active)
same,Potency,[4],inactive
same,Potency,[5],0.0166 µM (active)
same,Potency,[6],0.0187 µM (active)
same,Potency,[7],inactive
same,Potency,[8],inactive
same,Potency,[9],inactive
same,Potency,[10],1.18 µM (active)
same,Potency,[1],0.0083 µM (active)
same,Potency,[11],inactive
CC(=O)SC[C@@H](C)C(=O)N1CCC[C@H]1C(=O)N[C@@H](Cc1ccccc1)C(=O)O,Potency,[12],inactive
same,viability,[13],151% (inactive)
same,Potency,[8],inactive
same,Potency,[10],inactive
same,Potency,[14],inactive
same,Potency,[1],inactive
same,Potency,[15],inactive
same,Potency,[16],inactive
same,Z-AUC,[2],0.0192 (inactive)
same,Z-AUC,[2]; [18],-0.242
same,Z-AUC,[2]; measured here: PEO4 Z-AUC,-0.303
CS(=O)(=O)N1CCN(Cc2cc3nc(-c4cccc5[nH]ncc45)nc(N4CCOCC4)c3s2)CC1,Potency,[1],0.264 µM (active)
same,Z-AUC,[2],0.0585 (inactive)
same,Z-AUC,[2]; [18],0.321
same,Z-AUC,[2]; measured here: PEO4 Z-AUC,0.781
Cn1cc(-c2ccncc2)c(-c2ccc(OCc3ccc4ccccc4n3)cc2)n1,Potency,[3],2.64 µM (active)
same,Potency,[5],16.6 µM (active)
same,Potency,[6],10.5 µM (active)
same,Potency,[17],18.7 µM (active)
same,Potency,[7],5.9 µM (active)
same,Potency,[9],5.26 µM (active)
same,Potency,[10],5.9 µM (active)
same,Potency,[1],6.62 µM (active)
same,Z-AUC,[2],0.205 (inactive)
same,Z-AUC,[2]; [18],-0.209
same,Z-AUC,[2]; measured here: PEO4 Z-AUC,0.0189
